From PubChem BioAssay (NCATS) come the findings set out here.

Results filed as inconclusive are left out. Entries that show only a call come without a potency. Activity calls are given as the source filed them. Calls come from the whole dose curve; as a rule, active = well fitted inhibition curve with a large enough effect; inconclusive = small, poorly fitted or top-dose-only effect; inactive = no such curve, though single readings can be large or run the other way.

A short description of this assay: Primary qHTS for small molecule stabilizers of the endoplasmic reticulum resident proteome: Secreted ER Calcium Modulated Protein (SERCaMP) assay (AID 1508630). To be noted: SH-SY5Y GLuc-SERCaMP (Gaussia luciferase released on ER calcium loss) secretion, thapsigargin, luminescence; series mostly up to 38.4 µM. The method, boiled down:
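GLuc-SERCaMP-expressing SH-SY5Y cells, pretreated 16 h with compound, are challenged with thapsigargin to empty ER calcium stores; after 4 h, coelenterazine is added directly to the medium and luminescence is imaged.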
In general terms: In qHTS, concentration-response curves come from the screen itself.
In the case of `C[C@@]12CC(=O)C3=C(CCCC3=O)N1CCc1ccccc12`, the Potency result is “inactive”.

For the compound `COc1c(C2=CC(=O)N(C)C2=O)c2c(n1C)C(=O)c1ccccc1C2=O`, the Potency entry was “inactive”.

As to `COc1cc(/C=C/C(=O)c2c(O)cc(C)oc2=O)ccc1O`, the Potency entry was “inactive”.

With `COc1cc(C2=N/C(=C\c3ccccc3)C(=O)O2)cc(OC)c1OC`, the Potency result was “inactive”. With `CC12CC[C@@](C(=O)O)(C(=O)C1=O)C2(C)C` the entry was “inactive”. As for `O=C1Nc2ccccc2C(=O)N2CCC[C@@H]12`, the Potency entry is “inactive”. `Cc1csc(-c2coc3cc(O[C@@H]4O[C@H](CO)[C@@H](O)[C@@H](O)[C@H]4O)ccc3c2=O)n1`: the Potency result was “inactive”. To `CC(C)C1NC(C(=O)O)Cc2c1[nH]c1ccccc21` (stereo not given) belongs “inactive”. As for `COc1ccc([C@H]2c3cc(OC)c(OC)cc3C[C@@H](C)[C@@H]2C)cc1OC`, the Potency entry is “inactive”. With `O=CN1CCc2c([nH]c3ccccc23)C1c1cccc2cccnc12` (stereo not given) the entry was “inactive”; with `Cc1nc(-c2coc3c(O)c(O)ccc3c2=O)cs1`, “inactive”. With `C=C1C[C@]23C[C@@]1(O)CC[C@H]2[C@@]12C=C[C@H](O)C(C)(C(=O)O1)[C@H]2[C@@H]3CC(=O)O` the entry was “inactive”; with `O=C(O)c1ccccc1-c1oc2cc(O)ccc2c(=O)c1Oc1ccccc1`, “inactive”; with `COc1c2c(nc3occc13)C(CC=C(C)C)(OC)C(=O)C=C2` (stereo not given), “inactive”. To `COc1cc2c(cc1OC)C(c1c[nH]c3ccccc13)NCC2` (stereo not given) belongs “inactive”. For `Nc1nc(=S)c2ncn([C@@H]3O[C@H](CO)[C@@H](O)[C@H]3O)c2[nH]1`, the Potency result was “inactive”.

Regarding `COc1cc(=O)n(C)c2c(OCC3OC(C)(C)OC3(C)C)cccc12` (stereo not given), the Potency entry is “inactive”. With `Cn1c2c(c(=O)c3ccccc31)C[C@@H](O)C(C)(C)O2` the entry was “inactive”; with `COc1cc2oc(=O)c3c4c(cc5ccc(c1CCN(C)C)c2c53)OCO4`, “inactive”; with `CC(C)=CCC1=C(O)[C@](O)(CC=C(C)C)C(=O)C(C(=O)CC(C)C)=C1O`, “inactive”. With `CCCc1c(OCC(O)COc2ccc3c(=O)cc(C(=O)O)oc3c2CCC)ccc(C(C)=O)c1O` (stereo not given) the entry was “inactive”.

Take `COc1cc2c(cc1O)-c1ccccc1CN(C)C2`: the Potency result was “inactive”.

Turning to `COc1ccc(/C=C/c2cc(OC)c(OC)cc2CC[N+](C)(C)C)cc1`, the Potency entry was “inactive”. As to `COc1c2c(cc3c1C(c1c(O)c4ccccc4oc1=O)N(C)CC3)OCO2` (stereo not given), the Potency entry was “inactive”.

`CC(=O)[C@@]1(O)[C@H](O)CC2C3CCC4CC(O)CC[C@]4(C)C3CC[C@@]21C` (stereo not given in full): the Potency entry is “inactive”. To `C=C(C)C(=O)OC[C@@H]1CCC[N@+]2(C)CCCCC12` (stereo not given in full) belongs “inactive”; to `CN[C@H]1CCc2cc(OC)c(OC)c(OC)c2-c2ccc(N[C@@H]3CCCCNC3=O)c(=O)cc21`, “inactive”; to `COc1ccc(/C=C/C(=O)/C=C/c2ccc(OC)cc2OC)c(OC)c1`, “inactive”. As for `COc1ccc([C@@H](C)C(=O)c2ccc(O)cc2O)cc1`, the Potency result was “inactive”.

For the compound `COc1cc2c(cc1OC)-c1cc3cc(OC)c(OC)cc3c(=O)n1CC2`, the Potency entry was “inactive”. To `C=CC(C)(O)CC1[C@@]2(C)CCCC(C)(C)C2CC[C@]1(C)O` (stereo not given in full) belongs “inactive”; to `C[C@@H]1Oc2ccccc2C=C1/C=C/C(=O)O`, “inactive”. With `COc1ccc(C(=O)N(O)c2ccccc2)cc1` the entry was “inactive”. As for `COc1c(CO)cc(CO)cc(CO)c1=O`, the Potency entry was “inactive”. Regarding `O=c1oc2cc(O)ccc2cc1-c1ccc2c(c1)OCCO2`, the Potency result was “inactive”. To `COc1ccc(/C(=C\C(=O)O)c2nccc3cc(OC)c(OC)cc23)cc1OC` belongs “inactive”; to `c1cnc2c(-c3nccc4c3[nH]c3ccccc34)cccc2c1`, “inactive”; to `CC1=CC2C(C)(C)CC(=O)C[C@]2(C)CC1COc1ccc2c(c1)CC(=O)C=C2` (stereo not given in full), “inactive”. With `CCOC(=O)c1ncc2[nH]c3cccc(OC(C)C)c3c2c1C`, the Potency entry is “inactive”. With `COc1cccc2c(=O)c3ccoc3n(C)c12` the entry was “inactive”.
